# Compound activity from PubChem BioAssay.
# The entries come from a sample that favours hits as a whole.
# NS1 inh = qHTS Assay for Inhibitors of Influenza NS1 Protein Function. Potency, µM (titrated, usually from 46.1 µM). hit rate 0.4% among 270,000. AID 2326, 2010; note: actives are rising curves; nearly all actives have a fitted effect of over 50% in size
#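 Read-out: OD600 growth recovery of NS1-expressing budding yeast. Cells grown overnight at 30C in -URA glucose medium, washed, resuspended and diluted 1:100 in 2% galactose assay medium, pH 6.0. Same strain lacking NS1 served as positive control.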
# LmPK inhibitor = qHTS Assay for Inhibitors of Leishmania Mexicana Pyruvate Kinase (LmPK) | Q27686 | purified LmPK, Kinase-Glo ATP luminescence, 1 h | Potency, µM (series often up to 57.5 µM), usual class: inhibitors | hit rate 0.37% among 290,000; active = well fitted curve in the direction sought with a large enough effect; inconclusive = small, poorly fitted or top-dose-only effect, or another doubt; inactive = no such curve, though single readings can be large; an effect the other way counts as inactive or inconclusive
# Target sequence (Q27686 whole entry, looked up): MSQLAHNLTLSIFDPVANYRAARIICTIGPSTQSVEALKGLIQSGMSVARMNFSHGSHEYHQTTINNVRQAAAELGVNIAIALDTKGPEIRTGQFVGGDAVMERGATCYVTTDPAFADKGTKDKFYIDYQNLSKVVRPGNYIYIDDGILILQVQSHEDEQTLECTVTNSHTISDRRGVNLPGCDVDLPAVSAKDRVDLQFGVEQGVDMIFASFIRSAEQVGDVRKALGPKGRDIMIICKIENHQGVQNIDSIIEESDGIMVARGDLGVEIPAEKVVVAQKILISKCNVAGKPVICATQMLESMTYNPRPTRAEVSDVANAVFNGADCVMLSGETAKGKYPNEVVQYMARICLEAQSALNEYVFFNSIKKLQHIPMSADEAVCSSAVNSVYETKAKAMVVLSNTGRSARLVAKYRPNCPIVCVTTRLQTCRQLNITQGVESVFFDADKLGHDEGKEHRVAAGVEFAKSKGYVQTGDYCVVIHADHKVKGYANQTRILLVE
#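 Screened at intermediate enzyme activity to detect both inhibitors and activators: LmPK at 0.1 nM, with a 0.5 nM enzyme column as activation reference. PEP 0.5 mM, ADP 0.1 mM; ATP detected by luminescence after 1 h.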
# Cycloheximide cs = Cycloheximide Counterscreen for Small Molecule Inhibitors of Shiga Toxin. max response, %. cell reporter, cycloheximide protein synthesis inhibition counterscreen. hit rate 12% among 300,000; in the data active = max response mostly above about 13%, no sharp cut-off; inactive = mostly below about 14%; note: read at 38.3 µM for the half of the compounds with a filed dose
# Shiga toxin inh = A qHTS for Small Molecule Inhibitors of Shiga Toxin; AID 2315, 2010; inhibition, % at 38.7 µM; hit rate 9.2% among 290,000; Vero cells, Shiga toxin protein synthesis inhibition reporter; in the data active = inhibition mostly above about 28%, no sharp cut-off; inactive = mostly below about 43%
# SARS PLpro yeast = qHTS of Yeast-based Assay for SARS-CoV PLP; S. cerevisiae expressing SARS-CoV PLpro, growth rescue; Potency, µM (titrated, usually from 32.9 µM), most hits filed as activators; hit rate 0.19% among 330,000; note: nearly all actives have a fitted effect of over 55% in size
# TbPYK inhibitor = qHTS of Trypanosoma Brucei Inhibitors. TbPYK enzyme, Kinase-Glo Plus ATP luminescence, 45 min. pyruvate kinase (Trypanosoma brucei), Q57TT1. Potency, µM (titrated, usually from 76.8 µM), most hits filed as inhibitors. hit rate 0.12% among 410,000; active = well fitted curve in the direction sought with a large enough effect; inconclusive = small, poorly fitted or top-dose-only effect, or another doubt; inactive = no such curve, though single readings can be large; an effect the other way counts as inactive or inconclusive; note: nearly all actives have a fitted effect of over 50% in size
#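 Glycolytic pyruvate kinase of T. brucei was incubated with substrate, test compound and 130 uM ADP for 45 minutes at room temperature. Luminescent Kinase-Glo Plus signal was measured after 10 minutes.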
# Numbers stand for hits; 0 = inactive; ? = inconclusive; - = not tested or not shown; [ ] = dose if it differs, or a comment. Unless noted, calls come from the whole dose curve.
SMILES,NS1 inh,LmPK inhibitor,Cycloheximide cs,Shiga toxin inh,SARS PLpro yeast,TbPYK inhibitor
O=C(NCc1nc2ccccc2[nH]1)c1c(F)cccc1F,-,-,-,-,-,0
Cc1cccc(-n2ncc3c(NCCCN4CCCC4=O)ncnc32)c1,0,0,58.1,77.1,0,0
CC(C)[C@H]1C(=O)Nc2ccccc2N1C(=O)N[C@@H](Cc1ccccc1)C(=O)N[C@@H](C(=O)O)c1ccccc1,0,0,0,0,0,0
CCOC(=O)N1CCN(CC(=O)N2c3ccccc3CCc3ccccc32)CC1,-,0,0,0,0,0
O=C(/C=C\c1ccco1)NC(=S)Nc1ccccc1O,0,0,34,64,0,0
COc1ccc(NC(=S)NC(=O)/C=C/c2ccco2)c(OC)c1,0,0,0,-,0,0
Cc1cc(C(=O)Nc2ccncc2)c2ccccc2n1,0,0,0,0,0,0
O=C(c1ccc2nc(Cc3cccc(Cl)c3)oc2c1)N1CCOCC1,0,0,58.9,68.9,0,0
Cc1ccccc1OC(=O)CSc1nnc(-c2cccs2)o1,-,-,-,-,-,0
C=CCn1c(SCC(=O)NCCc2ccccc2)nnc1C1CC1,-,-,-,-,0,0
COc1ccc2[nH]c(C(=O)O)c(CCN3C(=O)c4ccc(C(=O)O)cc4C3=O)c2c1,0,0,17,0,0,0
CC(C(=O)Nc1ccc(Cl)cc1)N(C)Cc1cccs1 (centres undefined),0,0,0,0,0,0
O=C(Cn1nc(C(=O)O)c2ccccc2c1=O)c1cc(F)ccc1F,0,0,0,0,0,?
CCOc1ccc2[nH]c3c(NCCCOC)ncnc3c2c1,0,0,35,48,0,0
CCCCOc1cccc(-c2cc(C(=O)NNC(=S)NCC)c3ccccc3n2)c1,0,0,28,0,0,0
N#Cc1c(NC(=O)/C=C/c2ccco2)sc2c1CCCC2,0,0,51,67,0,0
Cc1cc(/C=C2\C(=O)NC(=S)N(C)C2=O)c(C)n1C1CCCCC1,0,0,12.8,0,0,0
C[C@@H]1CN([C@@H](C)CO)C(=O)c2cc(Br)cnc2O[C@H]1CN(C)C(=O)CCN1CCCCC1,-,-,-,-,-,0
c1ccc(-n2ncc3c(NCc4cccnc4)ncnc32)cc1,0,0,20,0,0,0
COc1ccccc1NC(=O)C1CCC(CNS(=O)(=O)c2ccc3c(c2)CC(C)N3C(C)=O)CC1 (centres undefined),-,-,-,-,-,0
FC(F)Oc1ccc(NC(=S)NC2CCCCCCC2)cc1,0,0,34,65,0,0
COc1ccc(C(=O)CSc2nc(C)cc(=O)[nH]2)cc1,0,0,0,0,0,0
COC(=O)c1sc2nc(N)c(C#N)cc2c1N,0,0,30,73,0,0
CC(=O)Nc1ccc(Nc2cc(C)nc3c(-c4ccc(Cl)cc4)cnn23)cc1,0,0,52.4,35.7,0,0
COc1cc(NC(=O)Cn2c(=O)n(C(C)C)c(=O)c3oc4ccccc4c32)cc(OC)c1,-,-,-,-,-,0
SMILES,NS1 inh,LmPK inhibitor,Cycloheximide cs,Shiga toxin inh,SARS PLpro yeast,TbPYK inhibitor
Cc1ccccc1Cn1cc(NS(=O)(=O)c2cn(C)nc2C)cn1,0,0,0,0,0,0
CCc1c(C(=O)NNC(=S)NC2CCCCC2)csc1C,0,0,0,0,0,0
CN(C)CCN(C)c1cc2c(c3c1ccn3C)C1CCC2O1 (centres undefined),-,-,-,-,-,0
O=c1cc(-c2ccccc2)oc2ccc(O)cc12,0,0,32,64,0,0
Cc1ccc(CNC(=O)CCCn2c(=O)c3ccccc3n(Cc3ccc(Cl)cc3)c2=O)cc1,-,-,-,-,-,0
COc1ccc(NC(=O)COc2ccc(C)cc2)c([N+](=O)[O-])c1,-,0,44,86,0,0
CCCn1c(-c2ccc[nH]c2=O)nc2cc(C)c(C)cc21,0,0,38.2,72.2,0,0
Cc1ccc(NCc2ccc(O)c3ncccc23)cc1C,0,0,35.5,53.9,0,0
Cc1cc(C)n2nc(C(=O)OCC(=O)N(C)CC(=O)Nc3ccccc3Cl)nc2n1,-,-,-,-,0,0
Cc1ccc(OCC(=O)Nc2cccc(C)n2)c(C)c1,0,0,35.8,76.8,0,0
COc1cc(/C=C/c2ccc3cccc([N+](=O)[O-])c3n2)ccc1OCC#N,0,0,0,0,0,0
CC(C)C(=O)N1CCC1(C)C(=O)Nc1nc2ccccc2[nH]1 (centres undefined),-,-,-,-,-,0
CC(C)(C)c1nnc(NC(=O)c2cccnc2Cl)s1,0,0,0,0,0,0
Cc1c(NC(=O)c2ccc3nsnc3c2)cccc1[N+](=O)[O-],0,0,0,0,0,0
O=C(Nc1ccc2c(c1)OCO2)c1ccc(CO)cc1,-,-,-,-,0,0
Cc1cccc(-n2nnc(-c3nc(-c4cccs4)no3)c2N)c1,-,-,-,-,-,0
COc1cc(C(=O)N/N=C/c2sc(=O)n(-c3ccccc3)c2Cl)cc(OC)c1OC,0,0,18.6,0,0,0
C=COC(=O)c1sc2nc(C)cc(C)c2c1N,0,0,0,0,0,0
O=C(c1ccco1)N1CCN(Cc2csc(-c3ccccc3Cl)n2)CC1,0,0,50,83,0,0
COc1ccc(-c2nnc(SCC(=O)c3cc(C)n(Cc4cccs4)c3C)o2)cc1,0,0,0,0,0,0
Brc1ccc(CNc2ccc3ncccc3c2)cc1,0,0,29.8,41.5,0,0
CCn1nnc2cc(C(=O)NCCc3ccccc3F)ccc21,0,0,0,58.2,0,0
C/C(=N\NC(=O)c1nnn(-c2nonc2N)c1CSc1ccc(Cl)cc1)c1ccco1,0,0,0,0,0,0
N/C(CSc1ccccn1)=N\OCc1c(Cl)cccc1Cl,0,0,0,44.9,0,0
O=C(Nc1cccc(S(=O)(=O)N2CCCCC2)c1)c1cc2ccccc2o1,-,-,-,-,0,0
SMILES,NS1 inh,LmPK inhibitor,Cycloheximide cs,Shiga toxin inh,SARS PLpro yeast,TbPYK inhibitor
COc1cccc2cc(C(=O)Oc3ccccc3)c(=O)oc12,0,0,0,0,0,0
CCOc1ccc(N(CC(=O)NCc2ccccc2C)S(C)(=O)=O)cc1,0,0,42,68,0,0
CCOC(CNC(=O)c1ccc2c(c1)ncn2-c1ccccc1OC)OCC,0,0,0,0,0,0
COc1ccc(Oc2nccc(-c3ccc(Cl)cc3)n2)cc1,0,0,0,0,0,0
COC(=O)c1ccccc1N=Nc1c(N)n[nH]c1N,0,0,0,0,0,0
Nc1c(-c2cccc(Cl)c2)cnn1-c1cccc(C(F)(F)F)c1,0,0,31,58,0,0
